# Laboratory results from PubChem BioAssay.
# Values without a mark were called inactive. For some of these results: Results with a measured potency or affinity are listed apart. Active and inactive are the calls of the source. Unless noted, no rule for the calls is given here.
# Assays:
# [1] = antimalarial activity against Dd2 strain (AID 2302;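 active = growth inhibition above 50% at the single 2 µM test dose, taken to imply half-maximal potency below 2 µM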;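 also: 0% = DMSO untreated growth and 100% = chloroquine plus artemisinin killed control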); conditions: P. falciparum Dd2 in RBCs, LDH growth readout, 72 h; at 2 µM; active compounds read high
# [2] = human hepatoma cell viability loss – ATP luminescence, cytotoxicity control for P. falciparum antimalarial project, primary screen (AID 2303;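 active = inhibition above 50%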;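 also: 0% = DMSO wells and 100% = digitonin-killed cells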); conditions: HepG2 viability, 24-48 h, at 10 µM, active compounds read high
# [3] = biological target: L-lactate dehydrogenase (Plasmodium falciparum (isolate CDC / Honduras)) (UniProt Q27743); test: PfLDH activity inhibition – cell lysate, 3D7 strain, counter-screen for P. falciparum growth inhibition project (AID 2304);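 also: 0% = vehicle and 100% = reference inhibitor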; conditions: P. falciparum 3D7 crude extract, LDH APAD/NBT absorbance; at 2 µM; active compounds read high
# [4] = inhibition of 3D7 malaria parasite growth – strain 3D7 (AID 2306);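 also: 0% = DMSO wells and 100% = chloroquine plus artemisinin control wells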; conditions: P. falciparum 3D7 erythrocytic growth, LDH absorbance, 72 h; at 2 µM; active compounds read high
# [5] = biological target: Calcium-dependent protein kinase 1 (Plasmodium falciparum (isolate 3D7)) (UniProt P62344); test: PfCDPK1 kinase inhibitors, biochemical, TCAMS library (AID 1159585; cut-off not given, nearly all actives have IC50 up to about 0.98 µM;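 also: inhibitors leave more ATP so luminescence rises with inhibition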); conditions: recombinant PfCDPK1, Kinase-Glo ATP depletion luminescence
# [6] = biological target: Plasmodium falciparum protein kinase 6 (PK6, PF3D7_1337100) (UniProt Q8IDW1); test: PfPK6 kinase inhibitors, biochemical, TCAMS library (AID 1159586); conditions: recombinant PfPK6, Kinase-Glo ATP depletion luminescence
# [7] = biological target: Protein kinase 7 (PK7), Plasmodium falciparum 3D7 (PF3D7_0213400) (UniProt Q7YTF7); test: inhibition of Plasmodium PK7 catalytic activity – biochemical, TCAMS antimalarial set, Kinase-Glo luminescence (AID 1159587); conditions: recombinant PfPK7, Kinase-Glo ATP depletion luminescence
# [8] = biological target: Calcium-dependent protein kinase 4 (Plasmodium falciparum (isolate 3D7)) (UniProt Q8IBS5); test: PfCDPK4 kinase inhibitors, biochemical, TCAMS library (AID 1159588; cut-off not given, nearly all actives have IC50 up to about 0.91 µM); conditions: recombinant PfCDPK4, Kinase-Glo ATP depletion luminescence
# Chain of Calcium-dependent protein kinase 4 (Plasmodium falciparum (isolate 3D7)) (Q8IBS5 whole entry, looked up): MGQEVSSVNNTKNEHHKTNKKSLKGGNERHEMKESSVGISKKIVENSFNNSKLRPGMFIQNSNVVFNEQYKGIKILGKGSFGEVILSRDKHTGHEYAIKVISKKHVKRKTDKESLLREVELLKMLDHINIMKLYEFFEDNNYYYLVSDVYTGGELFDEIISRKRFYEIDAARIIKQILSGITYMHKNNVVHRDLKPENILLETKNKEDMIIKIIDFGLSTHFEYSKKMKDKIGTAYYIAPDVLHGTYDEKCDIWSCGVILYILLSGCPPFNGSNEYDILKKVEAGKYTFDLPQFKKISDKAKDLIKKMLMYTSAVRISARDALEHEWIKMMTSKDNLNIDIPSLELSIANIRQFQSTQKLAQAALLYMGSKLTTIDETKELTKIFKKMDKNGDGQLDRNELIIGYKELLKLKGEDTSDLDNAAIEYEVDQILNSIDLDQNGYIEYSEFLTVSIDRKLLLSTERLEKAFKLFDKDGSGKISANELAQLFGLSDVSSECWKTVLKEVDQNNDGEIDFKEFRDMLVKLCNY
# Chain of Protein kinase 7 (PK7), Plasmodium falciparum 3D7 (PF3D7_0213400) (Q7YTF7 1-343): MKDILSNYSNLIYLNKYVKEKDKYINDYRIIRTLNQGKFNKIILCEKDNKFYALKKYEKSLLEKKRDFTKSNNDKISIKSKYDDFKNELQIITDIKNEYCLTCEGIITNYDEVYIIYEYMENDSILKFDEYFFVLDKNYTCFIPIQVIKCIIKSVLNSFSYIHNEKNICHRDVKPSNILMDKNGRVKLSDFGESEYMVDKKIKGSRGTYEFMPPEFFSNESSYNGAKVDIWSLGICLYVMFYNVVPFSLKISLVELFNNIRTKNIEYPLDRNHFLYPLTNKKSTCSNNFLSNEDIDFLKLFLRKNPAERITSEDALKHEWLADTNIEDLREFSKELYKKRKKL
# Chain of Plasmodium falciparum protein kinase 6 (PK6, PF3D7_1337100) (Q8IDW1 1-305): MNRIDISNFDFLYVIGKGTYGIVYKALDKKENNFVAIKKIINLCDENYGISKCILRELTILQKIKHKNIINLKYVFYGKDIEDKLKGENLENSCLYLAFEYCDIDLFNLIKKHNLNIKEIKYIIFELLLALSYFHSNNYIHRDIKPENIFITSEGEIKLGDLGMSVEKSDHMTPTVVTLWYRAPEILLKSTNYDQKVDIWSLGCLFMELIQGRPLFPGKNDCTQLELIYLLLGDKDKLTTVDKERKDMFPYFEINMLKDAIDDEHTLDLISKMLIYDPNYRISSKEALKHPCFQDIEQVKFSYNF
# Chain of L-lactate dehydrogenase (Plasmodium falciparum (isolate CDC / Honduras)) (Q27743 whole entry, looked up): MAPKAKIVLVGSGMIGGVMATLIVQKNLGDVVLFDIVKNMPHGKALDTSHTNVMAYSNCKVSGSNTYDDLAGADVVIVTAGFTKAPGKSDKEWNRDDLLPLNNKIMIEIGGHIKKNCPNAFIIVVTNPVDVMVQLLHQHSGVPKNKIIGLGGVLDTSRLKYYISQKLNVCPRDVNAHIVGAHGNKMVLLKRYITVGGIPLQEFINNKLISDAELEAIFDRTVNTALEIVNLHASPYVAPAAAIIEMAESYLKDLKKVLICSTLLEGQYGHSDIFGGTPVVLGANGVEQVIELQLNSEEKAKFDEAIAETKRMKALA
# Chain of Calcium-dependent protein kinase 1 (Plasmodium falciparum (isolate 3D7)) (P62344 whole entry, looked up): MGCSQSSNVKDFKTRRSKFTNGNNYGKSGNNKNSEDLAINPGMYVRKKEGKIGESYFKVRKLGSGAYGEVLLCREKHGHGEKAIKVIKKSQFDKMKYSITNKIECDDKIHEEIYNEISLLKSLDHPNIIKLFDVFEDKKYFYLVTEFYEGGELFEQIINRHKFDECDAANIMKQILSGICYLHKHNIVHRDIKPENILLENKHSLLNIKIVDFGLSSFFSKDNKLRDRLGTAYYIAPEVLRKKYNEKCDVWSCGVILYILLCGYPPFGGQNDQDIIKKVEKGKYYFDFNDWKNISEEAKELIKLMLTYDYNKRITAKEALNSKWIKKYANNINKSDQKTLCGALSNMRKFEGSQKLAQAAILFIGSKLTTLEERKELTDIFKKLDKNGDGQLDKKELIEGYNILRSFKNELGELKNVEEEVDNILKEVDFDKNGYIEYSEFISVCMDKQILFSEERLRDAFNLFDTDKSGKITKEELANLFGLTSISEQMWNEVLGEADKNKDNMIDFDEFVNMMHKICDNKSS
Structure (SMILES),growth inhibition [1],inhibition [2],inhibition [3] [%],growth inhibition [4],outcome [5],outcome [6],outcome [7],outcome [8]
Cc1[nH]c(C)c(-c2ccc(-c3ccc(OC(F)(F)F)cc3)nc2)c(=O)c1Br,97% (active),26%,3,97% (active),inactive,inactive,inactive,inactive
Cc1cccc2[nH]c(-c3ccc(-c4ccc(NC(=O)C(=O)c5cccn5C)cc4)cc3)nc12,15%,40%,8,95% (active),inactive,inactive,inactive,inactive
COc1ccc2nccc([C@@H](O)CN3CCC(NC(=O)c4ccc(OC)c(N)c4)CC3)c2c1,0%,9%,-3,93% (active),inactive,inactive,inactive,inactive
Cc1cc(N)c2cc(NC(=O)CCC(=O)Nc3ccc4nc(C)cc(N)c4c3)ccc2n1,77% (active),-2%,1,85% (active),inactive,inactive,inactive,inactive
O=[N+]([O-])c1cccc(C=NNc2nc(Nc3ccccc3)nc(Nc3ccccc3)n2)c1,55% (active),10%,3,99% (active),inactive,inactive,inactive,inactive
Cn1cc(CN2CCCC(COC(c3ccccc3)c3ccccc3)C2)cn1 (stereo not given),99% (active),24%,0,99% (active),inactive,inactive,inactive,inactive
COc1ccc(NC(=O)Nc2ccc(-c3ccccc3)cc2)cc1Cn1cnc(N2CCCNCC2)cc1=O,38%,24%,8,101% (active),inactive,inactive,inactive,inactive
CCCCN=C(N)c1ccc(OCCCCCOc2ccc(C(N)=NCCCC)cc2)cc1,99% (active),19%,-4,99% (active),inactive,inactive,inactive,inactive
COc1ccc(NC(=O)CCNc2ccnc(NCCc3ccc(F)cc3)n2)cc1,5%,4%,-3,94% (active),inactive,inactive,inactive,inactive
CCn1ccc2c(N3CCCS3(=O)=O)cc(C(=O)N[C@@H](Cc3ccccc3)[C@H](O)CNC(C)(C)c3cccc(OC)c3)cc21,98% (active),20%,-8,99% (active),inactive,inactive,inactive,inactive
Cc1c(-c2ccc3c(c2)C(NCCCN2CCCCC2)CC3)cnc(N)c1C (stereo not given),3%,4%,-3,97% (active),inactive,inactive,inactive,inactive
Cn1cncc1C(=O)Nc1cccc(-c2ccc(-c3nc4ccc(C(F)(F)F)cc4[nH]3)cc2)c1,98% (active),4%,1,97% (active),inactive,inactive,inactive,inactive
C[C@H](Cc1ccc(OCCCCCCOc2ccc(C[C@@H](C)N[C@H](C)c3ccccc3)cc2)cc1)NC[C@H](O)c1cccc(Cl)c1,98% (active),99% (active),-4,99% (active),inactive,inactive,inactive,inactive
CN(C)S(=O)(=O)c1ccc(C(=O)N(c2nc(-c3ccccc3)cs2)C2CCCCC2)cc1,46%,7%,-3,98% (active),inactive,inactive,inactive,inactive
c1cncc(CCNCc2cccc(-c3csc(-c4nc5ccccc5[nH]4)c3)c2)c1,98% (active),26%,-1,100% (active),inactive,inactive,inactive,inactive
COc1ccccc1C1CCN(CCCCNC(=O)c2ccc(NC(=O)c3ccc(Cl)cc3)cc2)CC1,12%,21%,6,95% (active),inactive,inactive,inactive,inactive
CCNc1cc(C(=O)N[C@@H](Cc2ccccc2)[C@H](O)CNC(C)(C)CCCC(C)C)cc(N2CCCCS2(=O)=O)c1,98% (active),5%,2,98% (active),inactive,inactive,inactive,inactive
Cc1[nH]c(C)c(-c2ccc(Br)cc2)c(=O)c1Br,95% (active),9%,6,98% (active),inactive,inactive,inactive,inactive
O=C(Cn1c(CCc2cccc(F)c2F)cc(=O)c2cccnc21)N(CCn1ccnc1)Cc1ccc(-c2ccc(C(F)(F)F)cc2)cc1,62% (active),39%,0,99% (active),inactive,inactive,inactive,inactive
N=C(N)c1ccc(C(=O)Nc2cccc(C(=N)N)c2)cc1,82% (active),13%,-2,88% (active),inactive,inactive,inactive,inactive
